# Results as given in paper PMC5540273 (PLoS ONE, 2017).
# Experiments:
# Conditions in all cases: concentration: 1 μM, replicates: in singlicate; n = 1
# CTK = tested on: T1, CTK
# T1 construct: gene MATK
# DAPK1 = tested on: DAPK1
# DAPK2 = tested on: DAPK2
# DAPK3 = tested on: DAPK3
# DCAMKL1 = tested on: T2, DCAMKL1
# T2 construct: gene DCLK1
# DCAMKL2 = tested on: T3, DCAMKL2
# T3 construct: gene DCLK2
# DCAMKL3 = tested on: T4, DCAMKL3
# T4 construct: gene DCLK3
# DDR1 = tested on: DDR1
# DDR2 = tested on: DDR2
# DLK = tested on: T5, DLK
# T5 construct: gene MAP3K12
# DMPK2 = tested on: T6, DMPK2
# T6 construct: gene CDC42BPG
# DMPK = tested on: DMPK
# DRAK1 = tested on: T7, DRAK1
# T7 construct: gene STK17A
# DRAK2 = tested on: T8, DRAK2
# T8 construct: gene STK17B
# DYRK1A = tested on: DYRK1A
# DYRK1B = tested on: DYRK1B
# DYRK2 = tested on: DYRK2
# EGFR = tested on: EGFR
# EIF2AK1 = tested on: EIF2AK1
# EPHA1 = tested on: EPHA1
# 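Also: KINOMEscan kinase panel screen.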
SMILES,%Inh (CTK) [%],%Inh (DAPK1) [%],%Inh (DAPK2) [%],%Inh (DAPK3) [%],%Inh (DCAMKL1) [%],%Inh (DCAMKL2) [%],%Inh (DCAMKL3) [%],%Inh (DDR1) [%],%Inh (DDR2) [%],%Inh (DLK) [%],%Inh (DMPK2) [%],%Inh (DMPK) [%],%Inh (DRAK1) [%],%Inh (DRAK2) [%],%Inh (DYRK1A) [%],%Inh (DYRK1B) [%],%Inh (DYRK2) [%],%Inh (EGFR) [%],%Inh (EIF2AK1) [%],%Inh (EPHA1) [%]
Cn1cncc1C(=O)NC1CCN(c2ccnc(Nc3ccc(F)cc3)n2)C1 (centres unmarked) [GSK1379717],0,13,0,5,0,0,0,7,0,0,0,0,0,0,0,21,0,15,3,2
O=C(Nc1n[nH]c2cc(-c3ccsc3)ccc12)C1CC1 [SB-732932],32,4,41,40,0,0,74,0,0,0,0,0,17,0,0,12,28,0,0,3
COC(=O)c1cccc(NC(=O)NC2CCN(c3ccnc(Nc4ccc(OC)cc4)n3)C2)c1 (centres unmarked) [GSK1379746],0,0,0,0,8,0,0,11,46,35,0,0,4,10,11,15,9,31,0,6
Cn1cncc1-c1cc2c(Nc3ccc(OCc4ccccc4)cc3)ncnc2cn1 [GW281179],0,0,0,7,20,14,0,9,0,27,0,0,93,5,19,21,3,100,0,14
CNc1nc(-c2ccc3c(N)n[nH]c3c2)cc(N2C[C@@H](C(=O)NC3CCCCC3)OC[C@H]2C)n1 [GSK2375584],0,26,34,40,24,0,31,15,36,37,11,0,39,2,7,0,0,24,0,14
CC(C)c1cc(-c2ccc3c(N)n[nH]c3c2)nc(N)n1 [GSK2250882],0,9,6,25,2,0,0,0,4,21,0,1,98.4,0,28,0,78,17,12,2
COc1ccc(Nc2nccc(NCCNC(=O)Nc3cc(C)ccc3C)n2)cc1 [GSK1379899],4,0,0,0,0,0,0,9,0,10,0,0,0,0,18,7,2,27,0,5
CC(C)c1ccc(O)cc1Nc1ccnc2ccc(C(F)(F)F)cc12 [GW482059],8,5,0,0,0,0,0,18,0,17,0,0,10,0,13,16,8,37,3,6
COc1ccc2cc(-c3nc(-c4ccccc4C(C)C)[nH]c3-c3ccncc3)ccc2c1 [SB-660566],0,0,0,8,1,0,23,90.5,6,18,0,0,6,0,31,15,7,18,3,22
Fc1ccc(-c2nc3n(c2-c2ccncc2)CCS3)cc1 [GI98581],0,0,0,0,0,21,30,54,54,26,82,16,0,0,15,13,24,32,0,8
CSc1ccc(-c2nc3n(c2-c2ccncc2)CCC3)cc1 [SKF-105561],21,29,0,0,3,0,21,75,60,0,0,0,1,0,3,0,0,7,0,12
Fc1ccc(-c2nc[nH]c2-c2ccncc2)cc1 [SB-217360],31,0,0,8,29,0,0,9,34,0,71,0,0,0,6,0,33,31,0,0
CNc1cc(-c2ccc3c(N)n[nH]c3c2)nc(N)n1 [GSK2224810],0,18,17,37,16,0,28,0,13,29,10,0,95.3,77,64,43,90,17,0,9
O=C(Nc1n[nH]c2nc(-c3ccco3)c(Br)cc12)C1CCN(Cc2ccccc2)C1.O=C(O)[C@H](O)[C@@H](O)C(=O)O (centres unmarked) [SB-742034],71,0,28,17,14,7,20,0,0,0,0,0,11,13,22,0,32,1,33,0
O=C1NC(=O)C(c2ccc(Cl)cc2)=C1Nc1cccc(Cl)c1 [SB-317651],16,8,0,18,18,0,17,0,16,16,0,0,4,0,15,52,1,20,4,0
COc1cc2ncnc(Nc3cccc(Br)c3)c2cc1OC.Cl [GI230329],0,0,0,9,25,0,10,63,43,39,5,6,34,0,15,0,21,–,47,18
Nc1cccc(-c2ccc3c(N)n[nH]c3c2)n1 [GSK2192730],0,27,2,28,0,0,0,0,0,0,0,0,68,0,25,21,52,0,0,14
Cc1ccc(NC(=O)c2ccc(Cl)cc2)cc1-c1ccc(C(=O)Nc2ccncc2)cc1 [GSK1398467],0,12,0,34,3,0,0,89,36,0,0,0,5,0,4,0,0,33,0,19
Cn1cnc2c(N)ncnc21 [SKF-97623],0,100,0,0,0,0,11,0,30,6,0,0,8,0,0,36,0,13,0,0
COc1ccc(Nc2nccc(N3CCC(NC(=O)C(C)c4ccc(Cl)cc4)C3)n2)cc1 (centres unmarked) [GSK1379735],4,0,0,0,0,6,29,28,16,13,0,0,8,0,12,0,3,14,77,0
COC(=O)c1cccc(NC(=O)NC2CCN(c3ccnc(Nc4ccc(F)cc4)n3)C2)c1 (centres unmarked) [GSK1379725],0,0,0,0,0,0,12,0,0,0,0,0,0,0,18,0,0,0,0,8
